About 360 (15%) of roughly 2,400 compounds were called active.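 The calls were made as follows: active = viability falls under 70% at one or more tested concentrations, taken as toxicity; inactive = viability stays over 70% at every dose.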 Not all results are given here. Measured potencies and affinities stand elsewhere.

Data on 59 compounds can be found in PubChem BioAssay AID624300 (Southern Research Specialized Biocontainment Screening …, 2012).

This experiment in a line: viability loss in HeLa cells – cytotoxicity control for MgcRacGAP inhibitor project, dose response (AID 624300).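 Also: 100% = median of untreated control wells on the same plate.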 The conditions noted are these: CellTiter-Glo luminescence, 24 h; series mostly up to 100 µM; viability: at the top concentration. For orientation: In ATP-based viability assays light output follows the ATP content of the culture.
On to `COC(=O)CC1SC(=O)NC1=Nc1ccc(O)cc1` (centres undefined), for which the viability (in general, a read-out of living cells in per cent, often relative to untreated cells) was 113% (inactive). With `S=c1[nH]c2ccccc2n2c(=S)[nH]nc12`, the “viability” value is 87.8% (inactive).

Consider `O=C(CNC(=O)c1cccs1)N/N=C/c1ccc(O)cc1O`, for which the “viability” value was 102% (inactive). The figure for `COc1ccc(N2CCN(C(CNS(=O)(=O)c3cccs3)c3cccnc3)CC2)cc1` (centres undefined) is 98.2% (inactive); for `O=C1Nc2ccccc2C1=Nc1ccc2[nH]c3ccccc3c2c1` it is 103% (inactive); for `COc1ccc(CN(C)CC(=O)Nc2ccc(Cl)cc2C(F)(F)F)c(OC)c1` it is 82.5% (inactive). Consider `O=S(=O)(O)c1cc(O)c2ccc(Nc3ccccc3)cc2c1`, for which the “viability” value is 103% (inactive).

For `O=S(=O)(O)c1ccc(O)c2cc(Nc3ccccc3)ccc12`, the “viability” value is 104% (inactive). The figure for `CCOc1ccccc1Oc1cn[nH]c1-c1ccc(O)cc1O` is 86.2% (inactive); for `COc1cc(CNc2ccc3[nH]c(=O)[nH]c3c2)ccc1OCc1cccc(C)c1` it is 97% (inactive); for `COc1cc(/C=C2/C(=O)NN(c3ccc(Cl)cc3)C2=O)cc(Br)c1O` it is 104% (inactive).

On to `O=C1ON=C(c2ccccc2)/C1=C/c1ccco1`, for which the “viability” value was 81.6% (inactive). The figure for `O=C1/C(=C/c2ccc(O)c(O)c2)Oc2cc(O)ccc21` is 100% (inactive). Turning to `COC(=O)C1=C(O)/C(=C\c2ccc(O)c(OC)c2)N=C1C`, the “viability” value was 104% (inactive). Next, `CCOc1cc(/C=N/NC(=O)c2c(-c3ccccc3)noc2C)ccc1O`: 113% (inactive); `COc1cc(/C=C2\Oc3cc(O)ccc3C2=O)ccc1O`: 113% (inactive); `O=[N+]([O-])c1cccc(S(=O)(=O)N/N=C/c2ccc(O)cc2)c1`: 114% (inactive). In the case of `COc1cc(/C=C/CN2CCC(Oc3ccc(C(=O)N4CCCC4)cc3)CC2)ccc1O`, the “viability” value was 89.1% (inactive). Next, `Nc1ccc(N2CCN(c3ccc(F)cc3)CC2)cc1`: 103% (inactive).

For `c1ccc(CNc2ccc(N3CCOCC3)cc2)cc1`, the “viability” value was 99.7% (inactive). `COc1ncnc2c1ncn2CCCNc1ccc(C)c(C)c1`: the “viability” value is 98.5% (inactive). The figure for `C/C(=N\Nc1nc2ccccc2[nH]1)c1cccs1` is 83% (inactive); for `Cc1cc(C)nc(N/N=C/c2c[nH]c3ccccc23)n1` it is 105% (inactive); for `Cc1[nH]c2ccccc2c1/C=N/Nc1nncn1N` it is 94.1% (inactive). Next, `O=C(O)c1ccc(N/N=C/c2c[nH]c3ccccc23)cc1`: 103% (inactive); `O=c1cc(CN2CCOCC2)c2ccc(O)c(O)c2o1`: 87.7% (inactive). The figure for `COc1cc(/C=N/NC(=O)Cn2nnc3ccccc32)ccc1O` is 99.2% (inactive); for `O=C(Nc1ccc(O)cc1)c1cc2ccccc2c(=O)s1` it is 107% (inactive).

Consider `CC[N+](CC)(CC)CCCCOc1ccc2c(c1)C(=O)c1cc(OCCCC[N+](CC)(CC)CC)ccc1-2`, for which the “viability” value is 99.7% (inactive). With `FC(F)(F)c1cccc(N2CCC(N=CN3CCCCCC3)=N2)c1`, the “viability” value was 94.9% (inactive).

Turning to `Oc1ccc(/C=N/Nc2ccc(C(F)(F)F)cn2)cc1`, the “viability” value was 98% (inactive). Next, `Oc1ccc(C=NNc2ccccn2)c(O)c1`: 89.5% (inactive). The figure for `Nc1ccc(Nc2ccccc2)c(Cl)c1` is 94.6% (inactive); for `Oc1cccc(Nc2ccccc2)c1` it is 95.9% (inactive); for `CCOc1cc(/C=N/NC(=O)c2ccc(NC(=O)C3CC3)cc2)ccc1O` it is 88.8% (inactive). Consider `O=C(CCN1CCCCCC1)Nc1ccc2c(c1)OCCO2`, for which the “viability” value is 105% (inactive). Next, `C/C(CC(=O)Nc1ccc(N(C)C)cc1)=N\NC(=O)c1ccc([N+](=O)[O-])cc1`: 94.7% (inactive). The figure for `O=C(Nc1ccc(O)cc1)c1cccc(Oc2ccc([N+](=O)[O-])cc2)c1` is 86.5% (inactive); for `O=C(CNC(=O)c1ccco1)N/N=C/c1ccc(O)cc1O` it is 108% (inactive); for `Cc1ccc(OC(=S)Nc2ccc(O)cc2)cc1` it is 109% (inactive). The figure for `COc1ccc(/C=N/Nc2nc3ccccc3s2)cc1O` is 97.9% (inactive); for `COc1cc(/C=N/NC(=O)c2cc3ccccc3[nH]2)ccc1O` it is 91.6% (inactive). For the compound `Cc1ccsc1/C=N/Nc1nc2ccccc2[nH]1`, the “viability” value is 89.9% (inactive). Next, `COc1cc(/C=N/Nc2nc(C)cc(=O)[nH]2)ccc1O`: 94.6% (inactive); `CCC(=Nc1ccc(N)cc1)C1=C(O)C(C(=O)OC)C(C)(C)CC1=O` (centres undefined): 101% (inactive).

Regarding `COc1ccc(OC)c(CN2CCN(Cc3ccc(OC)c(OC)c3OC)CC2)c1`, the “viability” value is 96.2% (inactive).

For the compound `CC1CC(C)(C)N(C(=O)CN2CCN(C)CC2)c2ccccc21` (centres undefined), the “viability” value is 100% (inactive). Next, `COc1ccccc1-n1c(=O)c2c3c(sc2n2c(=S)[nH]nc12)CCC3`: 88.5% (inactive); `Oc1ccc(/C=N/Nc2ncnc3c2ncn3Cc2ccccc2)cc1O`: 85.7% (inactive); `O=[N+]([O-])c1cccc(CN2CCN(c3cccc4[nH]ccc34)CC2)c1`: 105% (inactive). For the compound `COc1ccccc1/C=C(/C(=O)OCC(=O)Nc1ccc(N(C)C)cc1)c1ccccc1`, the “viability” value is 102% (inactive). As for `COc1ccc(S(=O)(=O)N2CCC(N3CCN(c4ccccc4OC)CC3)CC2)cc1`, the “viability” value is 101% (inactive).

`Cc1cccc(CN2CCN(Cc3ccco3)CC2)c1`: the “viability” value is 100% (inactive).

On to `COc1ccc(NCc2cc3ccccc3[nH]c2=O)cc1`, for which the “viability” value is 83.7% (inactive). With `Nc1[nH]c2cc([N+](=O)[O-])ccc2c1-c1ccccn1`, the “viability” value is 98.9% (inactive). Next, `CN(C)c1ccc(NC(=O)COC(=O)CNC(=O)c2cccs2)cc1`: 100% (inactive); `Cc1cc(OCCCN2CCN(Cc3ccccc3)CC2)ccc1[N+](=O)[O-]`: 87.5% (inactive); `Cc1c(N=C2NC(=O)/C(=C/c3ccc(O)cc3)S2)c(=O)n(-c2ccccc2)n1C`: 97.4% (inactive).

Regarding `O=C(CSc1ccc2ccccc2n1)N/N=C/c1ccc(O)cc1`, the “viability” value was 100% (inactive).
